# The whole screen tested about 48,000 compounds, of which about 13,000 (27%) showed an effect of 50% or more. Some of the results follow.
# Tested on: Wolbachia pipientis
# Experiment: Anti-Wolbachia Cell-Based Screen
# Format: functional
# Set-up: scale not given: in the data most compounds retested in dose-response had high values
# Details: 5 µM
row,Structure (SMILES),Percent Effect [%]
1,O=C(CCCN1CCCCC1)N1CCN(C(=O)c2ccc[nH]2)CC1,1.236
2,Nc1nnc(SCC(=O)NCC(O)c2ccccc2)s1 (configuration not stated),7.273
3,CCCC1CCCN(C(=O)CNC(=O)c2ccoc2C)CC1 (configuration not stated),7.571
4,Cc1noc(C)c1CN(C)C(=O)c1cnc(C2CC2)nc1O,-11.89
5,CC(=O)NCC(=O)NCC1Cn2nnc(-c3cccc(F)c3)c2CO1 (configuration not stated),-8.609
6,CN1CCC(c2n[nH]c(=O)n2-c2cccc(Cl)c2)CC1,-11.2
7,Cc1[nH]ncc1CCCNC(=O)Nc1ccc(S(C)(=O)=O)nc1,0.4286
8,Clc1cc(Cl)cc(CN2CCC(NCc3ncc[nH]3)CC2)c1,21.36
9,Cc1ccc(NC(=O)c2cccc(OCc3nnnn3C)c2)nc1,97.4
10,CCOC(=O)N1CCC(C(=O)Nc2nnc(C(F)(F)F)[nH]2)CC1,5.698
11,Cc1n[nH]c(C)c1Sc1ccccc1NC(=O)CN1CCCC1,2.491
12,N#Cc1ccc(N2CCCC3(CCN(c4cncnc4)C3=O)C2)nc1.O=C(O)C(F)(F)F (configuration not stated),104
13,Cc1nccc([C@@H]2C[C@H]3CN(S(=O)(=O)c4ccccc4)C[C@H]3O2)n1,93.7
14,CCn1nc(C)c(CCN2CC3(CCOC3)CCC2=O)c1C (configuration not stated),-24.96
15,CCCN(CCS(C)(=O)=O)C1CCc2ccccc2C1 (configuration not stated),9.171
16,Cc1nnc([C@@]23CCO[C@@H]2CCN(S(=O)(=O)c2cccnc2)C3)o1,88.28
17,CCCS(=O)(=O)N1C[C@H](N(C)Cc2ccco2)[C@@H]2OCCC[C@@H]21.O=C(O)C(F)(F)F,-9.069
18,Cc1nccn1CCC1CCCCN1Cc1ccncc1 (configuration not stated),6.487
19,O=C(O)C(F)(F)F.O=C(O)C(F)(F)F.O=C(O)c1cc2c(nc1-c1ccoc1)CCN(Cc1ccco1)CC2,4.884
20,COCCN(C)C(=O)c1cc2c(s1)CCN2C(=O)C1CC1,113.8
21,CS(=O)(=O)N[C@@H]1CN(Cc2ccc3ncccc3c2)C[C@H]1O,100.1
22,Cc1ccc2c(n1)N(C)CCN(C(=O)C1CC1)C2.O=C(O)C(F)(F)F,-19.49
23,Nc1ccc(-c2ccc(F)cc2Cl)cn1,-14.84
24,COCCSc1ccc(C(C)NC(=O)Nc2cn[nH]c2)cc1 (configuration not stated),-2.849
25,CCC(NC(=O)CC(F)(F)F)c1ccccc1OCC(=O)N1CCCC1 (configuration not stated),-4.718
26,CCc1cc(CNC(=O)Nc2cc(F)cc(N3CCCC3)c2)on1,-27.71

row,Structure (SMILES),Percent Effect [%]
1,Cc1cccc(N2Cc3nc(=O)[nH]n3C2=O)c1,2.871
2,COc1ccc(OCCCN2CCOC(Cn3cccn3)C2)cc1 (configuration not stated),1.876
3,c1coc(-c2nnc(CN3CCOC(Cn4cccn4)C3)o2)c1 (configuration not stated),-1.801
4,N#Cc1ccc(CS(=O)(=O)NC(=O)c2ccc(C#N)cc2)cc1,0.6106
5,Cc1nccc(CNC(=O)N2CCN(Cc3ccccc3)C[C@H]2C)n1,-2.521
6,CCN(CC)C(=O)c1cc(C2CCCN2C)ccn1.O=CO (configuration not stated),-4.853
7,CC(C)C(NC(=O)Nc1ccccn1)c1cccs1 (configuration not stated),56.05
8,CCN(CC1CCCCO1)C(=O)CCNC(=O)c1ccccc1F (configuration not stated),0.5335
9,CS(=O)(=O)CCC(=O)Nc1cnn(-c2ccccc2Cl)c1,3.918
10,CCN(Cc1nc2c(cnn2C)c(=O)[nH]1)Cc1ccccc1Cl,128.5
11,O=C(NC(C(=O)Nc1cc[nH]n1)c1ccccc1)C1CCC1 (configuration not stated),-26.62
12,Cn1nc(CNC(=O)NCc2ccc(Cl)cc2)c2c1CCOC2,-8.693
13,CCOCc1cnc2n1CCN(C(=O)Cc1ccccn1)C2C.O=C(O)C(F)(F)F (configuration not stated),-0.9872
14,CCc1cccc(CC(=O)NC2CCN(C(=O)NC(C)(C)C)CC2)c1,-13.61
15,CC(NC(=O)N1CCC[C@H]1CO)c1noc(-c2ccccc2)n1 (some centres not stated),5.475
16,CN(C)C(=O)N1CCCn2nc(CNC(=O)CCc3ccsc3)cc2C1,-5.491
17,COc1cccc(CN(C)Cc2cc(C#N)ccc2F)c1OC,-16.49
18,O=C1CCC2(CCN(Cc3ccc(F)cc3Cl)CC2)CN1CCO,-18.28
19,CSc1nnc(CC2CCN(C(=O)Cc3ccncc3)CC2)n1C,-0.6807
20,CCn1ncc(S(=O)(=O)N[C@@H]2CCC[C@@H](n3ccnc3)[C@@H]2O)c1C,136.1
21,CN1CCOC2(CCCN(C(=O)C3CCCCC3)C2)C1.O=C(O)C(F)(F)F (configuration not stated),-15.05
22,CCc1nc2n(n1)CC(NCc1nc3ccccc3nc1C)CC2 (configuration not stated),-12.92
23,CC(C)CCN1C2(CCN(C(=O)N(C)C)C2)c2ccccc2S1(=O)=O (configuration not stated),108.8
24,CC(C)(C)CC(=O)Nc1ccccc1SCC(N)=O,103.7
25,CC(C)[C@H]1CN(C2Cc3ccccc3C2)C[C@@H]1NS(C)(=O)=O,7.531
26,Cn1c(C(=O)N2CCC(C(N)=O)C2)c(Cl)c2ccccc21 (configuration not stated),50.27

row,Structure (SMILES),Percent Effect [%]
1,O=C(NCCN1CCCCC1)c1ccn(-c2ccccc2)n1,106.8
2,CN(Cc1ccsc1)C(=O)c1nc(N2CCCC2)ncc1Cl,-53.64
3,Cc1cc(C)n(-c2ccc(C(=O)N3CCCC3c3cnn(C)c3)cc2)n1 (configuration not stated),-0.5529
4,COC1CCN(CCNC(=O)C2CCCCC2)CC1,-3.467
5,Cc1noc(C2CCN(C(=O)c3c(C)noc3C)CC2)n1,-1.195
6,Cc1c(-c2ccncc2)n[nH]c1NC(=O)CCOC(C)C,-12.27
7,CCN1CCc2[nH]cnc2C12CCN(C(=O)CCCn1cncn1)CC2,0.07379
8,CS(=O)(=O)c1cccc(C(=O)NCC2(c3ccccc3)CC2)c1,-5.384
9,COc1ccccc1OC1CCN(C(=O)CCCn2ccnc2)CC1,6.898
10,COc1c(CNCc2cccnc2N2CCOCC2)c(C)nn1C,98.1
11,CC(C)C(Sc1nnc(C2CC2)n1C1CC1)C(=O)NCc1cccnc1 (configuration not stated),2.12
12,O=C(NCCc1ccccc1)c1cn(CCNCc2cccnc2)nn1,-1.891
13,CC(CO)(NCc1noc(Cc2ccccc2)n1)C1CCCCC1 (configuration not stated),91.55
14,CS(=O)(=O)NCC1CCN(C(=O)Oc2ccccc2)CC1,-10.63
15,CCNS(=O)(=O)C1CCN(C(=O)c2ccc(F)cc2)C1 (configuration not stated),4.07
16,CS(=O)(=O)NC1CCCN(c2ccc(C#N)cn2)C1 (configuration not stated),4.469
17,FC(F)(F)CN1CCC(CCNc2ncccn2)CC1,-5.19
18,Cc1nc(C)n(CC2CCCN(CCOc3ccccc3C#N)C2)n1 (configuration not stated),99.48
19,CCc1nnsc1C(=O)NC1CCN(c2ccccn2)CC1,-15.93
20,CN1CC2(CCN(S(=O)(=O)C3CC3)CC2)c2ccccc21.O=C(O)C(F)(F)F,-12.74
21,CCN1C[C@H]2C3(CCN(C(=O)NC(C)C)CC3)CC[C@@]2(C(=O)NC)C1.O=C(O)C(F)(F)F,-18.02
22,CCOC1COC2(CCN(CC3CC3)CC2)C1.O=C(O)C(F)(F)F (configuration not stated),97.53
23,CCN(C(=O)c1nc2c(s1)CCCN2S(C)(=O)=O)C(C)C,111.8
24,O=C1COC2(CCN(c3ncccn3)CC2)CN1c1ccsc1,18.21
25,CC(C)[C@H](NS(C)(=O)=O)C(=O)NCc1cc(-c2cccc(Cl)c2)nn1C,123.3
26,CCOc1ncc(NC(=O)c2ccccn2)c(OCC)n1,0.09854

row,Structure (SMILES),Percent Effect [%]
1,Cc1ccc(-c2nc(C3CCN(C(=O)c4ccnn4C)CC3)no2)cn1,110.8
2,Cc1nn(C)c2ncnc(N3CCCC(OCc4cccnc4)C3)c12 (configuration not stated),4.594
3,Cc1cnccc1CN1C[C@@H](O)[C@H](Oc2ccccc2)C1,-5.554
4,CCCn1nc(-c2nc(COC)no2)ccc1=O,-14.93
5,Cn1nc(C(=O)NC2CCCC2)cc1NC(=O)C1CC1,3.278
6,Cc1cc(N2CCC3(CCC(=O)N(CCCO)C3)CC2)nc(N(C)C)n1,15.64
7,Cc1nc(-c2ccccc2)n(CC(=O)NC(C)C2CC2)n1 (configuration not stated),-16.22
8,O=C(O)C(F)(F)F.O=C1CC(c2ccncc2)C2(CCN(C(=O)c3cccc(F)c3)CC2)N1 (configuration not stated),8.556
9,CCCSc1ccccc1NC(=O)N1CCC(N2CCSCC2)CC1,-2.644
10,CNCc1cc(F)ccc1Oc1ccc(F)cc1,114.4
11,O=C(c1ccc2c(c1)OCO2)N1CCCSCC1CN1CCCC1 (configuration not stated),1.32
12,O=C(CCO)N1C[C@H]2CC[C@@H]1CN(C1Cc3ccccc3C1)C2,7.309
13,COCC(=O)N1C[C@H]2CCCC(OCc3cccnc3)[C@H]2C1.O=C(O)C(F)(F)F (some centres not stated),-11.84
14,CC(=O)NC1(C(=O)N2CCCN(c3cccnn3)CC2)CCCCC1,1.939
15,CS(=O)(=O)c1cccc(Cl)c1C(=O)NCCN1C(=O)CCC1=O,-4.304
16,CCN1CCN(C(=O)CCC2CCN(C(C)CCC(=O)OC)CC2)CC1 (configuration not stated),-3.151
17,O=C(c1ccoc1)N1Cc2cnn(CC3CC3)c2C(COCC2CC2)C1 (configuration not stated),83.82
18,CCNC(=O)N1C[C@@H]2OCC(=O)N(CC3CCCCC3)[C@@H]2C1,-5.369
19,CCCOC(C)C(=O)NCc1cc2n(n1)CCCN(C1CCCCC1)C2 (configuration not stated),111
20,CNC(=O)NC(=O)CN1CCN(c2ccc(C(=O)OC)cc2)CC1C (configuration not stated),123.3
21,CC(=O)N1CCOC2(CCN(C(=O)c3cnoc3C)CC2)C1,6.241
22,CO[C@@H]1CO[C@@]2(CCCN(C(=O)N3CCCC3)C2)C1,89.36
23,CCNC(=O)c1cc(OC)c(OC)cc1N(C)S(C)(=O)=O,-20.94
24,CC(C)CN1CC(c2nc(CCc3ccccc3)n[nH]2)CC1=O (configuration not stated),6.531
